Among all 5,500 compounds or so, about 2,000 (36%) were called active. About 18% were inconclusive and are not listed. Cut-off read from the data, not from the text of the source: active = normalized growth mostly below about 0.91 (no sharp cut-off); inconclusive = no clear call, values can overlap the other calls; inactive = mostly above about 0.92. The list shows a part of the results.
Assay: chemical genetic growth profiling, strain panel (AID 1159580);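 note: tested at 20 µM; growth read once vehicle control cultures reached saturation at 30 °C; 1 = growth at the plate median or of vehicle wells; lower values mean less growth of the strain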
Conditions: S. cerevisiae deletion strains, growth OD

Measured: normalized growth

COc1c(Cl)ccc(Cl)c1C(=O)O
inactive: locus YAL013W, strain DEP1, active compounds read low 1.01 | locus YAL021C, strain ccr4, active compounds read low 0.972 | locus YAL026C, strain drs2, active compounds read low 0.988 | locus YAL030W, strain snc1, active compounds read low 0.984 | locus YBL061C, strain skt5, active compounds read low 0.977 | locus YBR009C, strain hhf1, active compounds read low 0.988 | locus YBR021W, strain FUR4, active compounds read low 1.02 | locus YBR023C, strain chs3, active compounds read low 0.995 | locus YBR171W, strain sec66, active compounds read low 0.977 | locus YBR229C, strain ROT2, active compounds read low 0.999 | locus YBR231C, strain swc5, active compounds read low 0.968 | locus YBR279W, strain paf1, active compounds read low 0.982 | locus YCL011C, strain gbp2, active compounds read low 0.981 | locus YCL016C, strain dcc1, active compounds read low 0.986 | locus YCL029C, strain bik1, active compounds read low 1.02 | locus YCL061C, strain MRC1, active compounds read low 0.985 | locus YCL069W, strain vba3, active compounds read low 0.984 | locus YCR088W, strain abp1, active compounds read low 0.978 | locus YDL005C, strain med2, active compounds read low 0.975 | locus YDL035C, strain GPR1, active compounds read low 1.02 | locus YDL040C, strain nat1, active compounds read low 0.977 | locus YDL074C, strain BRE1, active compounds read low 1.04 | locus YDL101C, strain DUN1, active compounds read low 1.01 | locus YDL134C, strain PPH21, active compounds read low 1.01 | locus YDL185W, strain tfp1, active compounds read low 1.02 | locus YDL192W, strain arf1, active compounds read low 1.02 | locus YDR001C, strain nth1, active compounds read low 0.985 | locus YDR069C, strain doa4, active compounds read low 0.976 | locus YDR101C, strain arx1, active compounds read low 1.01 | locus YDR137W, strain rgp1, active compounds read low 1.01 | locus YDR150W, strain NUM1, active compounds read low 1 | locus YDR159W, strain sac3, active compounds read low 0.972 | locus YDR162C, strain NBP2, active compounds read low 1.01 | locus YDR195W, strain ref2 0.919 | locus YDR297W, strain sur2, active compounds read low 0.993 | locus YDR318W, strain mcm21, active compounds read low 1.02 | locus YDR334W, strain swr1, active compounds read low 0.979 | locus YDR335W, strain msn5, active compounds read low 0.985 | locus YDR388W, active compounds read low 1.01 | locus YDR392W, strain spt3, active compounds read low 0.999 | locus YDR502C, strain sam2, active compounds read low 1.01 | locus YEL003W, strain gim4, active compounds read low 0.985 | locus YEL037C, strain rad23, active compounds read low 0.985 | locus YEL061C, strain CIN8 (second series), active compounds read low 0.973 | locus YEL061C, strain CIN8, active compounds read low 0.997 | locus YER015W, strain faa2, active compounds read low 0.981 | locus YER016W, strain bim1, active compounds read low 0.985 | locus YER110C, active compounds read low 1.02 | locus YER111C, strain swi4, active compounds read low 0.96 | locus YER155C, strain BEM2 (second series), active compounds read low 0.982 | locus YER155C, strain BEM2, active compounds read low 1.01 | locus YER167W, strain BCK2, active compounds read low 1.02 | locus YFR010W, strain ubp6, active compounds read low 0.983 | locus YGL078C, strain dbp3, active compounds read low 1.01 | locus YGL086W, strain mad1, active compounds read low 1.01 | locus YGL167C, strain pmr1, active compounds read low 0.984 | locus YGL173C, strain kem1, active compounds read low 0.982 | locus YGL227W, strain vid30, active compounds read low 0.97 | locus YGL240W, strain doc1, active compounds read low 0.961 | locus YGL248W, strain PDE1, active compounds read low 1.01 | locus YGL253W, strain hxk2, active compounds read low 0.993 | locus YGR078C, strain PAC10, active compounds read low 1.01 | locus YGR135W, strain pre9, active compounds read low 1.02 | locus YGR229C, strain SMI1, active compounds read low 1.04 | locus YGR252W, strain gcn5, active compounds read low 1.02 | locus YHR013C, strain ard1, active compounds read low 0.957 | locus YHR027C, strain rpn1, active compounds read low 0.995 | locus YHR030C, strain SLT2, active compounds read low 1.01 | locus YHR079C, strain IRE1 (second series), active compounds read low 1.01 | locus YHR094C, strain hxt1, active compounds read low 1.01 | locus YHR129C, strain ARP1, active compounds read low 1.01 | locus YHR142W, strain chs7, active compounds read low 0.979 | locus YHR200W, strain rpn10, active compounds read low 1 | locus YIL066C, strain RNR3, active compounds read low 1.04 | locus YIL073C, strain SPO22, active compounds read low 1.09 | locus YIL125W, strain kgd1, active compounds read low 1.01 | locus YIR030C, strain dcg1, active compounds read low 1.01 | locus YJL092W, strain hpr5, active compounds read low 0.987 | locus YJL095W, strain BCK1 (second series), active compounds read low 0.99 | locus YJL095W, strain BCK1, active compounds read low 1.02 | locus YJL115W, strain asf1, active compounds read low 0.976 | locus YJL129C, strain trk1, active compounds read low 0.976 | locus YJL134W, strain LCB3, active compounds read low 1.01 | locus YJL154C, strain vps35, active compounds read low 0.992 | locus YJL164C, strain tpk1, active compounds read low 0.987 | locus YJL166W, strain qcr8, active compounds read low 0.997 | locus YJL168C, strain set2, active compounds read low 1.01 | locus YJL187C, strain SWE1 (second series), active compounds read low 1.01 | locus YJL187C, strain SWE1, active compounds read low 0.99
